Assay outcomes as filed in PubChem BioAssay.
NPR1 antag – antagonists of human natriuretic peptide receptor Npr1. P16066. HEK293 hNpr1 GloSensor cGMP, ANP-stimulated luminescence. Potency, µM (titrated, usually from 46.3 µM), without a hit: at the highest dose activity change, negative = inhibition, hits mostly inhibitors. hit rate 1.6% among 76,000. AID 1347048; calls by dose curve; note: nearly all actives have a fitted effect of over 60% in size
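HEK293 cells stably expressing human Npr1 and cGMP GloSensor pGS-40F, loaded 2 h with 2% GloSensor reagent, given compound 30 min at room temperature. Luminescence read before and 20 min after 0.1 nM hNppA.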
3T3 cytotox – kills NIH 3T3 cells; NIH 3T3 viability, CellTiter-Glo ATP luminescence, 48-72 h; Potency, µM (series often up to 96.7 µM), for inactives: at the top dose activity change, negative = cytotoxicity, hits mostly inhibitors; hit rate 4.3% among 94,000; AID 1345082; note: nearly all actives have a fitted effect of over 55% in size
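Mouse fibroblast NIH 3T3 cells, 400 per well, received compound via pintool and were incubated for 48 or 72 hr prior to CellTiter-Glo ATP luminescence measurement.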
HEK cytotox – cytotoxic compounds in HEK 293 cells | HEK 293 viability, ATP luminescence (CellTiter-Glo), 48-72 h | Potency, µM (highest dose often 115 µM), for the others: top-dose activity change, negative = cytotoxicity, most hits filed as inhibitors | hit rate 6.6% among 94,000 | AID 1345083; note: nearly all actives have a fitted effect of over 60% in size
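HEK 293 seeded at 250 cells/well receive compound via pintool. After 48 or 72 hr at 37 degree Celsius, 5% CO2 and 95% humidity, CellTiter-Glo is dispensed and luminescence read following 10 min at room temperature.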
Luciferase inh – blocks purified firefly luciferase enzyme activity | AID 1347043 | P08659 | Potency, µM (series often up to 115 µM), hits mostly inhibitors | hit rate 2.5% among 76,000 | purified P. pyralis luciferase, luminescence, biochemical; note: nearly all actives have a fitted effect of over 65% in size
Target sequence (P08659 whole entry, looked up): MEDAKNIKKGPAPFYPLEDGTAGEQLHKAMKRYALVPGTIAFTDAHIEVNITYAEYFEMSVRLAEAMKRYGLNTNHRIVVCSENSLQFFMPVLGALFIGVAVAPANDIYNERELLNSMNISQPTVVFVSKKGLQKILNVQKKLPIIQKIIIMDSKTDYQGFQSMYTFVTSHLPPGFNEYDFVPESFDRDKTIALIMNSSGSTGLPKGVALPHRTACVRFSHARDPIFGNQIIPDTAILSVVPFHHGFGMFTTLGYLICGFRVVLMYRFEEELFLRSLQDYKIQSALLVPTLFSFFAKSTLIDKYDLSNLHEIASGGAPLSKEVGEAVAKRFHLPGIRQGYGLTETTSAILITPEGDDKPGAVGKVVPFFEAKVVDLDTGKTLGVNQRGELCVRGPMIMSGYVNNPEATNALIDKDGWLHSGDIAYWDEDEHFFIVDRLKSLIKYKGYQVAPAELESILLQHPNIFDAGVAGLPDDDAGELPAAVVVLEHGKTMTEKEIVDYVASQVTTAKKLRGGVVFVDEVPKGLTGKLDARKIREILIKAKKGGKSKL
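Biochemical qHTS: compound (6-point titration) added to 10uM D-luciferin plus 10uM ATP in Tris acetate pH 7.5 buffer with Mg, Tween-20 and BSA, then purified enzyme at 10nM; light output imaged.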
An asterisk follows results filed as active; i = inactive; u = inconclusive; x = no result given; [ ] = remark or other dose. In the library only some 11% were active in any assay of this set; here they are far more common. Unless noted, calls come from the whole dose curve; as a rule, active = well fitted curve in the direction sought with a large enough effect; inconclusive = small, poorly fitted or top-dose-only effect, or another doubt; inactive = no such curve, though single readings can be large; an effect the other way counts as inactive or inconclusive. % is set by controls: 0 for no effect and ±100 for the full control effect; potency is the fitted concentration of half-maximal effect.

SMILES	NPR1 antag	3T3 cytotox	HEK cytotox	Luciferase inh
CSc1ccc(-c2cccc(CN3CCC(NC(=O)C(C)(C)C)CC3)c2)cc1	x	-25%	u	x
Cc1ccc(NC(=O)Cn2c(-c3ccccc3)nc(C)c(CCO)c2=O)c(C)c1	-12%	-25%	-19%	i
COc1ccc(-c2cc(C[C@H]3CNCC[C@H]3CC(=O)NC(C)C)no2)cc1	-4%[70.6 µM]	-10%[174 µM]	-21%[172 µM]	i
Cc1ccccc1Oc1c(CCC(=O)N2CCSCC2)c(C)nn1-c1ccc(F)cc1	-25%	u	u	i
O=C(c1cccc(C(F)(F)F)c1)N1CCN(CCCn2nc3n(c2=O)CCCC3)CC1	x	-17%	-23%	x
O=C(NCCNC(=O)c1cccc(-c2ccsc2)c1)c1ccc(C(F)(F)F)cc1	x	-12%	-28%	x
O=C(Cc1c[nH]c2ncc(-c3ccc(Cl)cc3)cc12)NCc1cccnc1	-30%[70.6 µM]	u	89µM*	u
O=C(N[C@@H]1CN(C(=O)Nc2cccc(C(F)(F)F)c2)CCC[C@H]1O)c1ccc(OCc2ccccc2)cc1	2%	40µM*	32µM*	i
COc1ccccc1-c1ccc2c(C(=O)NCc3cccs3)nn(C)c2n1	x	-35%	u	x
COc1cccc(-c2cc3c(ccn3Cc3cccnc3)c(C3=CCOCC3)n2)c1OC	0%[70.6 µM]	71µM*	100µM*	i
O=C(NCCOc1ccccc1)c1nc2c(o1)CCN(Cc1ccsc1)CC2	-11%[70.6 µM]	u	u	i
COc1cccc(-c2nc3cc(SC)ccc3cc2CN(C)Cc2ccno2)c1	-16%	u	u	i
Cc1ccc(Nc2ccnc(N3CCC(NC(=O)c4ccccc4F)CC3)n2)cc1	x	u	50µM*	x
O=C(NCc1ccccc1)C1CCN(Cc2ccccc2-c2ccccc2F)CC1	x	u	50µM*	x
Fc1ccc(CN2Cc3[nH]cnc3C[C@H]2c2nc(-c3ccc(F)c(Cl)c3)no2)cc1	-25%[70.6 µM]	89µM*	u	u
COc1ccccc1CN1CCN(C(=O)C2CCCN(Cc3cccnc3)CCC(=O)NCC2)CC1 (centres undefined)	-15%	-27%	-18%	i
C=CCNC(=O)Cc1ccc(N(Cc2ccc(OC)cc2)C(=O)c2ccco2)cc1	-3%	-29%	u	i
Cc1cc(C)c2[nH]c(C(=O)N3CCN(Cc4ccccc4)C(=O)C3C)c(C)c2c1 (centres undefined)	5%	25µM*	35µM*	i
O=C(CC1CCCC1)N1CCN2CCS(=O)(=O)N(C3CC3)C(=O)C2C1 (centres undefined)	x	-33%	u	x
COc1ccc(CNC(=O)c2noc(-c3ccc(C)cc3)n2)cc1OC	13µM*	u	u	u
COc1ccc(NC(=O)Cn2c(-c3ccccc3)nc(C)c(CCO)c2=O)cc1Cl	-24%	u	25µM*	i
CCN(CC)c1cc(CCC(=O)NCCOC)ccn1	10%	-11%	-5%	i
Cc1cccc(C(=O)N2CCC(n3c(C)nn(C)c3=O)CC2)c1	x	-22%	2%	x
C[S+](=O)([O-])c1ccc(-c2cc3c(cn2)CN(CCc2ccccc2)CCN3)cc1	-10%[70.6 µM]	u	u	u
O=C(c1ccc(F)cc1)N1CCC(C(=O)N2CCCC(c3nc4ncccc4[nH]3)C2)CC1 (centres undefined)	x	-1%	i	x
SMILES	NPR1 antag	3T3 cytotox	HEK cytotox	Luciferase inh
Cc1ccc(-n2c(C3CCN(C(=O)c4cccc(F)c4)CC3)n[nH]c2=O)cc1	3%	35µM*	12%	i
Cc1noc2c(-c3cccc(CO)c3)cc(-c3ccc(F)cc3)nc12	2%[70.6 µM]	u	71µM*	i
COc1cc(F)ccc1-c1nccc2c(=O)cc(N(C)C3CCOCC3)oc12	6%[70.6 µM]	u	-32%[172 µM]	i
O=C(CCC[C@H]1NC[C@@H]2CC1CN(Cc1ccccc1)C2)NCc1ccc(F)cc1	3%	u	u	i
CC(C)C(=O)N1CCN(c2nc3c(s2)CC(C(=O)NCCc2cccs2)CC3)CC1 (centres undefined)	-9%	-23%	79µM*	i
NC(=O)COc1ccc(C(=O)N[C@@H]2CN(Cc3ccccn3)CCC[C@H]2O)cc1	4%[70.6 µM]	u	u	i
O=C(O)C1(Oc2ccc3ncccc3c2)CCN(c2cnccn2)CC1	-2%	i	i	i
CC(C)C(=O)Nc1cc(-c2ccccn2)nn1-c1ccccc1	x	-30%[138 µM]	-22%[172 µM]	x
C=CCNC(=O)Nc1nc2c(s1)C[C@]1(C)CC[C@@H]3[C@H](OC(=O)[C@H]3C)[C@H]1[C@@H]2C	-19%[70.6 µM]	-10%[174 µM]	u	16µM*
COCCOCC(=O)N1CC(Oc2ccc(-c3noc(-c4ccccc4)n3)cc2)C1	10µM*	u	u	u
O=C(NCCCc1ccncc1)C1CC12CCN(C(=O)c1cccc(C(F)(F)F)c1)CC2 (centres undefined)	3%	-9%	-17%	i
COCCNC(=O)[C@@H]1Cc2cn(Cc3ccncc3)c3cccc(c23)[C@H](CC(C)C)N1	-3%[70.6 µM]	45µM*	45µM*	i
O=C(NCc1ccco1)c1cc2c(s1)CCN(C(=O)c1ccc(Cl)cc1)C2	-12%	-60%	u	i
CC1(CNc2ccccc2)COc2ccc(C(=O)NCCc3ccccc3)cc2N1 (centres undefined)	0%[70.6 µM]	28µM*	u	u
COc1ccc(C(=O)N2CCCC(c3nn(-c4ccc(OC)cc4)c(=O)[nH]3)C2)cc1 (centres undefined)	17%	-31%	-12%	i
O=C1c2cnc(-c3cccc(CO)c3)nc2OCCN1Cc1ccccc1	-14%[70.6 µM]	u	u	18µM*
COc1ccc(Nc2cc(-c3cccs3)nc3c(C)noc23)cc1OC	-21%[70.6 µM]	45µM*	63µM*	i
COc1ccc(Cn2c(=O)c(C(=O)N3CCN([S+](=O)([O-])c4cccc(C(F)(F)F)c4)CC3)nc3cccnc32)cc1	x	-10%	-7%	x
Cn1c2c(c3ccccc31)CN(C(=O)Nc1ccc(Cl)cc1Cl)CC2	-19%	u	u	25µM*
COc1ccc(CCNC(=O)c2ccc3c(c2)N(C)C2CCCN2C3=O)cc1OC (centres undefined)	-14%	-22%	-13%	i
CCCn1cc(-c2ccncc2)cc1C(=O)NCc1ccc(OC)cc1	-14%	u	u	u
O=C(c1cccs1)N1CCC(Cc2nc(-c3ccncc3)n[nH]2)CC1	1%	-18%	-1%	i
